The record followed here is the supplement of paper PMC9135407.

Several values for one entry are separate records, joined by “and”; a condition that tells them apart may be missing. Equal values may be shown once. Where a name gives a salt, the structure may show the parent alone. Out of some 5,800 compounds screened, about 620 (11%) showed activity. This excerpt belongs to a sample that is enriched for actives. A number with no mark means an inactive call.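 The calls were made as follows: active = score above a cut-off or among the top three wells of a plate; in these data no inactive exceeds 0.85.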

This assay deals with primary human hepatic stellate cells (donor 1). Description: scaled lipid accumulation score (0 = DMSO-like, 1 = nortriptyline-like); higher = stronger HSC inactivation (lipid re-accumulation), active = hit call of the paper. To be noted: 48 h.
Where [1] appears, read: library stock concentration: 1 mM.
[2] abbreviates: library stock concentration: 10 mM.
[3] abbreviates: library stock concentration: 80 uM.
Setting [4] is: library stock concentration: 400 uM.
[5] abbreviates: library stock concentration: 2 mM.
[6] abbreviates: library stock concentration: 3.33 mM.

For the compound `CCCCCCCCCCCCCCCCCC(=O)N[C@H]1CCOC1=O` [N-octadecanoyl-L-Homoserine lactone], the “scaled lipid accumulation score” value under setting [1] was not above 0.
As for `CCCCN1C[C@H](O)[C@@H](O)[C@H](O)[C@H]1CO` [Miglustat], the “scaled lipid accumulation score” value (library stock concentration: 9.1 mM) was not above 0.
Regarding `Nc1nc(Nc2ccccc2)nc2c1ncn2[C@@H]1O[C@H](CO)[C@@H](O)[C@H]1O`, the “scaled lipid accumulation score” value under setting [2] is not above 0.
For `Cc1ccc(NC(=O)c2ccc(CN3CCN(C)CC3)cc2)cc1Nc1nccc(-c2cccnc2)n1` [Imatinib (STI571)] [listing 1 of 2 here], the “scaled lipid accumulation score” value under setting [2] was 0.92 (active).
Regarding `Cc1ccc(NC(=O)c2ccc(CN3CCN(C)CC3)cc2)cc1Nc1nccc(-c2cccnc2)n1` [Imatinib], the “scaled lipid accumulation score” value under setting [3] is not above 0, the “scaled lipid accumulation score” value under setting [4] was not above 0 and the “scaled lipid accumulation score” value under setting [5] is 0.049.
In the case of `CS(=O)(=O)O.Cc1ccc(NC(=O)c2ccc(CN3CCN(C)CC3)cc2)cc1Nc1nccc(-c2cccnc2)n1` [Imatinib Mesylate (STI571)], under setting [2], the “scaled lipid accumulation score” value was 1.1 (active).
As to `CS(=O)(=O)O.Cc1ccc(NC(=O)c2ccc(CN3CCN(C)CC3)cc2)cc1Nc1nccc(-c2cccnc2)n1`, the “scaled lipid accumulation score” value under setting [2] was 1.08 (active).
With `Cc1ccc(NC(=O)c2ccc(CN3CCN(C)CC3)cc2)cc1Nc1nccc(-c2cccnc2)n1` [Imatinib (STI571)] [listing 2 of 2 here], the “scaled lipid accumulation score” value under setting [6] was 0.133.
`CS(=O)(=O)O.Cc1ccc(NC(=O)c2ccc(CN3CCN(C)CC3)cc2)cc1Nc1nccc(-c2cccnc2)n1` [Imatinib]: the “scaled lipid accumulation score” value under setting [2] was 0.969 (active).
As to `Cc1cc(-c2ccc(CC(=O)Nc3ccc(-c4cccnc4)cc3)cc2)ccn1`, the “scaled lipid accumulation score” value was 0.089 under setting [6] and 0.262 under setting [2].
Take `Cc1ccc(NC(=O)c2ccc(CN3CCN(C)CC3)cc2)cc1Nc1nccc(-c2cccnc2)n1` [Imatinib Mesylate (STI571)]: the “scaled lipid accumulation score” value under setting [6] is 0.259.
With `Cc1ccc(NC(=O)c2ccc(CN3CCN(C)CC3)cc2)cc1Nc1nccc(-c2cccnc2)n1`, the “scaled lipid accumulation score” value was 0.022 under setting [4], not above -0.005 under setting [5] and 0.628 under setting [2].
For `CCCCC/C=C\C/C=C\C/C=C\CCCCCCC(=O)O` [Dihomo-gamma-linolenic acid], the “scaled lipid accumulation score” value under setting [1] was not above -0.021.
For `CCCCC/C=C\C/C=C\C/C=C\CCCCCCC(=O)O` [Dihomo-.gamma.-Linolenic Acid], the “scaled lipid accumulation score” value under setting [1] is 0.003.
Consider `CCCCC(CC)COC(=O)CC(C(=O)OCC(CC)CCCC)S(=O)(=O)O` (centres undefined), for which the “scaled lipid accumulation score” value under setting [2] was not above 0.
Consider `CCCCC[C@H](O)/C=C/[C@H]1[C@H](O)CC(=O)[C@H]1C/C=C\CCCC(=O)OC(C)C` [8-iso Prostaglandin E2 isopropyl ester], for which the “scaled lipid accumulation score” value under setting [1] is not above 0.
As to `CC/C=C\C/C=C\C/C=C\C/C=C\C/C=C\C/C=C\CCC(=O)O[C@H](COCCCCCCCCCCCCCCCC)COP(=O)([O-])OCC[N+](C)(C)C` [Docosahexaenoyl PAF C-16], the “scaled lipid accumulation score” value under setting [1] is not above 0.
The same measure, in the same setting: with `CC/C=C\C/C=C\C/C=C\C/C=C\C/C=C\CCCC(=O)O[C@H](COCCCCCCCCCCCCCCCC)COP(=O)([O-])OCC[N+](C)(C)C` [Eicosapentaenoyl PAF C-16] the figure was not above 0.
For `COc1ccc(CCN(C)CCCC(C#N)(c2cc(OC)c(OC)c(OC)c2)C(C)C)cc1OC` (centres undefined), under setting [2], the “scaled lipid accumulation score” value was 0.616.
As to `CCCCC[C@H](O)/C=C/[C@@H]1[C@H]2C[C@@H](CCCCC(=O)O)O[C@H]2C[C@H]1O` [6.alpha.-Prostaglandin I1], the “scaled lipid accumulation score” value under setting [1] was 0.002.
Turning to `C=CCc1ccc(O)c(-c2ccc(O)c(CC=C)c2)c1` [Honokiol], the “scaled lipid accumulation score” value is, setting by setting: under setting [6], not above 0; under setting [2], 0.295.
On to `CCCCC[C@@H](O)/C=C/[C@H]1C(=O)C[C@H](O)[C@@H]1CCCCCCCO` [Prostaglandin D1 Alcohol], for which the “scaled lipid accumulation score” value under setting [1] was not above 0.
Turning to `CC(=O)CCCCn1cnc2c1c(=O)n(C)c(=O)n2C`, the “scaled lipid accumulation score” value under setting [2] was not above 0.
On to `Nc1ncnc2c1C(=O)N(c1ccc([C@H]3CC[C@H](CC(=O)O)CC3)cc1)CCO2`, for which the “scaled lipid accumulation score” value was not above -0.009 under setting [6] and not above 0 under setting [2].
In the case of `COc1ccc(CCC(C)NC2CC(C)(C)NC(C)(C)C2)cc1` (centres undefined), the “scaled lipid accumulation score” value under setting [2] is 0.998 (active).
As for `COc1ccc(CNCc2cccc3ccccc23)cc1`, the “scaled lipid accumulation score” value by setting is: under setting [6], 0.023; under setting [2], 0.491.
In the case of `CC(/C=C/c1cccc(Oc2ccc(F)cc2)c1)N(O)C(N)=O` (centres undefined), the “scaled lipid accumulation score” value under setting [2] is 0.544 and 0.071.
The same measure, in the same setting: with `C[C@@H]1C[C@H]2[C@@H]3CCC4=CC(=O)C=C[C@]4(C)[C@@]3(F)[C@@H](O)C[C@]2(C)[C@H]1C(=O)CO` the figure was not above 0.
For `Cc1cc(C)cc(OCC2CNC(=O)O2)c1` (centres undefined) [Metaxalone], the “scaled lipid accumulation score” value reads like this: (library stock concentration: 9 mM) not above 0; under setting [2], not above -0.023.
Regarding `COc1ccc2nc3cc(Cl)ccc3c(Nc3cc(CN4CCCC4)c(O)c(CN4CCCC4)c3)c2n1`, under setting [2], the “scaled lipid accumulation score” value was 0.065.
Regarding `N=C(N)NC(=N)N1CCOCC1` [Moroxydine HCl], the “scaled lipid accumulation score” value is, setting by setting: under setting [6], 0.051; (library stock concentration: 9.6 mM) not above -0.006; under setting [2], not above 0.
With `N=C(N)NC(=N)N1CCOCC1`, the “scaled lipid accumulation score” value under setting [2] is not above 0.
Still for that read-out and setting: to `CCN(CC)CCOc1ccc(Nc2ncc3cc(-c4c(Cl)cccc4Cl)c(=O)n(C)c3n2)cc1` belongs 0.416; to `CCN(CC)CCCCNc1ncc2cc(-c3c(Cl)cccc3Cl)c(NC(=O)NC(C)(C)C)nc2n1` [listing 1 of 2 here], 1.41 (active); to `CCN(CC)CCCCNc1ncc2cc(-c3c(Cl)cccc3Cl)c(NC(=O)NC(C)(C)C)nc2n1` [listing 2 of 2 here], 0.999 (active).
Consider `CSc1cccc(Nc2ncc3cc(-c4c(Cl)cccc4Cl)c(=O)n(C)c3n2)c1`, for which the “scaled lipid accumulation score” value was 0.68 under setting [6] and 0.591 under setting [2].
On to `COc1c(C=O)c(O)cc2c1C(=O)c1ccccc1C2=O` [Damnacanthal], for which the “scaled lipid accumulation score” value (library stock concentration: 17.7 mM) was not above -0.011.
As for `Nc1nc(=O)c2c([nH]1)NC[C@@H](CNc1ccc(C(=O)N[C@@H](CCC(=O)O)C(=O)O)cc1)N2C=O` [Folinic acid calcium salt], the “scaled lipid accumulation score” value was not above 0.
Consider `O=C(c1ccc(C=Cc2n[nH]c3ccccc23)cc1)N1CCNCC1`, for which the “scaled lipid accumulation score” value under setting [2] was 1.27 (active).
For the compound `O=C(c1ccc(/C=C/c2n[nH]c3ccccc23)cc1)N1CCNCC1`, the “scaled lipid accumulation score” value reads like this: under setting [3], not above -0.016; under setting [4], not above -0.016; under setting [5], not above -0.016; under setting [6], 0.101; under setting [2], 0.67.
Consider `CCC(=O)N1CCN(C(=O)c2ccccc2)CC1`, for which, under setting [2], the “scaled lipid accumulation score” value was 0.027.
In the case of `CCCCC(CC)CNC(=N)NC(=N)NCCCCCCNC(=N)NC(=N)NCC(CC)CCCC` (centres undefined) [Alexidine dihydrochloride], the “scaled lipid accumulation score” value is 0.586.
Take `CCCCC(C)(C)[C@H](O)/C=C/[C@@H]1[C@@H](C/C=C\CCCC(=O)O)[C@@H](O)C[C@H]1O` [16,16-dimethyl Prostaglandin F2.alpha.]: the “scaled lipid accumulation score” value under setting [1] is not above 0.
`O=[N+]([O-])c1cn2c(n1)OC[C@@H](OCc1ccc(OC(F)(F)F)cc1)C2`: the “scaled lipid accumulation score” value under setting [6] was not above 0 and the “scaled lipid accumulation score” value under setting [2] is not above 0.
Regarding `NC(=O)c1ccc([N+](=O)[O-])cc1Cl` [Aklomide], the “scaled lipid accumulation score” value under setting [2] is 0.07.
For the compound `O=[N+]([O-])c1ccc2c(c1)S(=O)(=O)C=C2` [Stattic] [listing 1 of 2 here], the “scaled lipid accumulation score” value under setting [6] was 1.25 (active).
Regarding `O=[N+]([O-])c1ccc2c(c1)S(=O)(=O)C=C2` [Stattic] [listing 2 of 2 here], the “scaled lipid accumulation score” value under setting [2] was 0.347.
Consider `CCCCCCCC/C=C\CCCCCCCC(=O)NCC` [Oleoyl Ethyl Amide], for which the “scaled lipid accumulation score” value under setting [1] is not above 0.
Consider `O=c1[nH]cnc2[nH]ncc12` [Allopurinol Sodium], for which the “scaled lipid accumulation score” value is not above 0 under setting [6] and not above 0 under setting [2].
Consider `CC(C)C(=O)Oc1ccc(CO)cc1[C@H](CCN(C(C)C)C(C)C)c1ccccc1.O=C(O)C=CC(=O)O` [Fesoterodine Fumarate], for which, under setting [2], the “scaled lipid accumulation score” value was 1.13 (active).
As for `CC(C)C(=O)Oc1ccc(CO)cc1[C@H](CCN(C(C)C)C(C)C)c1ccccc1` [Fesoterodine Fumarate], the “scaled lipid accumulation score” value under setting [6] is 0.256.
Regarding `CC(C)N(CC[C@H](c1ccccc1)c1cc(CO)ccc1O)C(C)C`, the “scaled lipid accumulation score” value runs as follows: under setting [6], 0.012; under setting [2], not above 0.
As for `O=C(Cc1ccccc1Nc1c(Cl)cccc1Cl)Oc1ccc(-c2cc(=S)ss2)cc1`, the “scaled lipid accumulation score” value under setting [1] is not above 0.
With `O=C(Nc1nc2ccccc2n1CCN1CCOCC1)c1cccc([N+](=O)[O-])c1` [IRAK-1/4 Inhibitor I], the “scaled lipid accumulation score” value under setting [2] was 0.485.
As to `C[C@H]1[C@H]2CC[C@H]3[C@@H]4CC=C5C[C@@H](N(C)C)CC[C@]5(C)[C@H]4CC[C@]23CN1C` [Conessine], the “scaled lipid accumulation score” value is 0.137.
On to `Cc1cc(C(C)Nc2ccccc2)c2nc(N3CCOCC3)cc(=O)n2c1` (centres undefined), for which the “scaled lipid accumulation score” value under setting [3] was not above -0.009; the “scaled lipid accumulation score” value under setting [4] was ≤ -0.009 and ≤ -0.005; the “scaled lipid accumulation score” value under setting [5] was ≤ -0.009 and ≤ -0.005; the “scaled lipid accumulation score” value under setting [6] is not above 0; the “scaled lipid accumulation score” value under setting [2] was ≤ 0 and ≤ -0.009 and ≤ -0.005.
Turning to `c1ccc(CN2CCC3(CCc4ccccc43)CC2)cc1` [L-693,403 maleate], the “scaled lipid accumulation score” value under setting [2] is 0.504.
On the same count and under the same terms, to `c1ccc(CN2CCC3(CCCc4ccccc43)CC2)cc1` [L-687,384 hydrochloride] belongs 0.374; to `Cl.Cl.O=C(NCCCN1CCC2(CC1)OCc1ccccc12)[C@H]1CCCN1Cc1ccccc1`, 0.974 (active).
With `CC1(C)S[C@@H]2[C@H](N3C(=O)[C@@H](c4ccccc4)NC3(C)C)C(=O)N2[C@H]1C(=O)O` [Hetacillin potassium], the “scaled lipid accumulation score” value (library stock concentration: 4.7 mM) was 0.007 and the “scaled lipid accumulation score” value under setting [2] was not above 0.
Consider `CC(C)(C)CC(C)(C)c1ccc(O)c(Cc2ccc(Cl)cc2Cl)c1` [Clofoctol], for which the “scaled lipid accumulation score” value under setting [2] is not above -0.027.
Turning to `CC(=O)O[C@]1(C(C)=O)CC[C@H]2[C@@H]3C=C(C)C4=CC(=O)CC[C@]4(C)[C@H]3CC[C@@]21C` [Megestrol Acetate], the “scaled lipid accumulation score” value under setting [6] is not above 0 and the “scaled lipid accumulation score” value under setting [2] is not above 0.
Consider `CC(=O)O[C@]1(C(C)=O)CC[C@H]2[C@@H]3C=C(C)C4=CC(=O)CC[C@]4(C)[C@H]3CC[C@@]21C`, for which the “scaled lipid accumulation score” value under setting [2] is not above 0.
On to `CC(=O)O[C@]1(C(C)=O)CC[C@H]2[C@@H]3C=C(Cl)C4=CC(=O)CC[C@]4(C)[C@H]3CC[C@@]21C` [Chlormadinone acetate], for which the “scaled lipid accumulation score” value (library stock concentration: 4.5 mM) is 0.064 and the “scaled lipid accumulation score” value (library stock concentration: 4.9 mM) is 0.08.
For `CC(=O)O[C@]1(C(C)=O)CC[C@H]2[C@@H]3C=C(C)C4=CC(=O)CC[C@]4(C)[C@H]3CC[C@@]21C` [Megestrol acetate], the “scaled lipid accumulation score” value was not above 0. Besides, where the note is “library stock concentration: 5.2 mM”, the “scaled lipid accumulation score” value was ≤ 0 and 0.036. Further, the “scaled lipid accumulation score” value under setting [2] is not above 0.
For the compound `CC(=O)O[C@]1(C(C)=O)CCC2C3C=C(Cl)C4=CC(=O)CC[C@]4(C)C3CC[C@@]21C` (some centres undefined) [Chlormadinone acetate], the “scaled lipid accumulation score” value under setting [2] is 0.968 (active).
